Source: PubChem
Rows were chosen to be rich in hits. Some 11% of all compounds tested hit in one or more screens of this group.
Sm TGR inh – S. mansoni TGR enzyme inhibition; Q962Y6; purified TGR, DTNB reduction, TNB absorbance 405 nm; Potency, µM (doses to about 114 µM), hits mostly inhibitors; 3% of 360,000 active; also: nearly all actives have a fitted effect of over 60% in size
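First, TGR (20 nM dispensed) and NADPH were mixed with compound. Second, a 15 min room-temperature incubation followed. Third, further NADPH and then DTNB were added to start the reaction. Finally, TNB absorbance was monitored kinetically.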
Pf growth 96h – P. falciparum growth inhibition at 96 hours | P. falciparum luciferase reporter growth, 96 h | Potency, µM (titrated, usually from 28.7 µM), actives largely listed as inhibitors | 6.9% of 320,000 active | AID 504834
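Two parasite generations (96 h, 37 C, 5% CO2) of compound exposure in infected erythrocytes (0.05% parasitemia, 2% hematocrit). Luciferase-reporter P. falciparum; decreased luminescence indicates inhibited growth, aimed at apicoplast-acting delayed death.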
Pf growth 48h – inhibits P. falciparum growth in the first generation, 48 h | P. falciparum luciferase growth in erythrocytes, 48 h | Potency, µM (titrated, usually from 28.7 µM), usual class: inhibitors | 5.9% of 310,000 active | AID 504832
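Parasite viability was followed by luminescence of a genomically integrated firefly luciferase. Cultures held 0.1% parasitemia at 2% hematocrit (final), incubated under 5% CO2 at 37 C.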
NS1 inh – inhibitors of influenza NS1 protein function; 0.4% of 270,000 active; Potency, µM (titrated, usually from 46.1 µM); calls by dose curve; also: actives are rising curves; nearly all actives have a fitted effect of over 50% in size
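Recovery from NS1-induced slow growth read by OD600 in budding yeast switched to galactose assay medium (pH 6.0, -URA) at 1:100 dilution. Compound 23 nl per well; the matching strain lacking NS1 serves as control.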
AMA1-RON2 inh – disrupts binding of P. falciparum AMA1 to RON2 | 0.2% of 360,000 active | Potency, µM (top dose mostly 58.2 µM), actives largely listed as inhibitors | AlphaScreen AMA1-biotinylated RON2 peptide binding; also: nearly all actives have a fitted effect of over 45% in size
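AMA1 (3D7) with his tag at 25 nM final met compounds first, then biotinylated RON2 peptide at 25 nM; detection used donor plus acceptor beads, 10 µg/mL apiece, read by AlphaScreen after 30 min at room temperature.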
A number is an active result; n = inactive; u = inconclusive; x = not tested or not shown; [ ] = dose if it differs, or a comment. Unless noted, calls follow the shape of the dose curve; as a rule, active = well fitted curve in the direction sought with a large enough effect; inconclusive = small, poorly fitted or top-dose-only effect, or another doubt; inactive = no such curve, though single readings can be large; an effect the other way counts as inactive or inconclusive.

SMILES	Sm TGR inh	Pf growth 96h	Pf growth 48h	NS1 inh	AMA1-RON2 inh
COc1cccc(C(=O)NNC(=O)C(=O)Nc2ccc(OC)cc2OC)c1	n	n	n	n	n
CCCCn1c(N)c(N(CC(C)C)C(=O)CCNC(=O)c2ccc(Cl)cc2)c(=O)[nH]c1=O	n	n	n	x	n
O=c1ccc2cc(S(=O)(=O)Nc3ccc(OC(F)(F)F)cc3)ccc2[nH]1	n	x	x	x	x
Cc1ccc(-c2nn(-c3ccccc3)cc2/C=C/C(=O)O)o1	32µM	n	n	n	n
COc1ccc(-c2cc(-c3ccccc3)c(C#N)c(SCC(=O)Nc3ncc(C)s3)n2)cc1	n	n	13µM	n	n
COc1ccccc1C(=O)/C=C/c1ccc(N2CCCCC2)c([N+](=O)[O-])c1	n	7.38µM	u	n	u
COc1ccccc1N1CCN(S(=O)(=O)c2cc(C)sc2C)CC1	n	4.7µM	x	n	n
COc1cc(S(=O)(=O)N(Cc2ccccn2)Cc2ccccc2Cl)ccc1-n1cnnn1	n	u	n	n	n
Cc1cc(C)c2c(c1)c(C)cc1nnc(SCC(=O)c3ccc(F)cc3)n12	n	x	x	x	x
Cc1ccc(NC(=O)Cn2nnc(C(=O)Nc3ccc(C)c(C)c3)c2N)cc1	n	9.28µM	n	n	n
Cc1cc(N/N=C/c2cccc([N+](=O)[O-])c2)nc(-n2nc(C)cc2C)n1	n	1µM	u	n	n
COc1ccc(N2CCN(C(=O)c3ccccc3)CC2)c([N+](=O)[O-])c1	n	u	n	n	u
CCCC1S/C(=N/N=C/c2ccc(C)cc2)N(Cc2ccc(OC)cc2)C1=O (stereo unspecified)	n	10µM	4.1µM	n	n
COc1ccccc1N1CCN(S(=O)(=O)c2ccc(-n3cnnn3)c(C)c2)CC1	n	1.7µM	n	n	n
Cc1cccc(Cc2nc3ccccc3[nH]2)c1	x	x	x	x	n
Cc1csc2c(N(C)CCO)ncnc12	n	n	u	n	n
CC(C)(C)c1ccccc1NC(=O)c1cnn2c(C(F)F)cc(-c3ccccc3)nc12	n	x	x	x	x
COc1ccccc1NC(=O)c1ccc(S(=O)(=O)N2CCC(C)CC2)cc1	n	u	u	n	n
O=C(Nc1ccccc1Cl)c1cc(S(=O)(=O)N2CCCCC2)ccc1N1CCOCC1	n	5.86µM	9.28µM	n	n
CN(C)N=C1c2cc(S(=O)(=O)N(C)C)ccc2-c2ccc(S(=O)(=O)N(C)C)cc21	n	12µM	13µM	n	n
O=C1c2ccccc2C(=O)N1CC1c2ccccc2CCN1C(=O)C1CCCCC1 (stereo unspecified)	n	11.7µM	x	n	n
CCOc1ccc(C(O)(c2ccccc2)C(CN2CCCC2)c2ccccc2)cc1 (stereo unspecified)	n	n	12µM	n	n
Cc1ncc([N+](=O)[O-])n1CCOC(=O)NC(Nc1ccc(F)cc1)C(Cl)(Cl)Cl (stereo unspecified)	n	6.6µM	8.3µM	n	n
O=C(NCCO)/C(=C\c1ccc([N+](=O)[O-])o1)NC(=O)c1ccccc1	u	u	u	n	n
O=C(NC(=S)NCC1CCCO1)c1ccc([N+](=O)[O-])cc1 (stereo unspecified)	n	0.586µM	n	n	n[11.6 µM]
SMILES	Sm TGR inh	Pf growth 96h	Pf growth 48h	NS1 inh	AMA1-RON2 inh
CC(C)CCN1C(=O)c2cccc3c(N)ccc(c23)C1=O	x	x	x	x	n
Cc1ccc(C)c(N=Cc2cc3c(cc2[N+](=O)[O-])OCO3)c1	n	0.042µM	u	x	n
CC(=O)c1ccc(NS(=O)(=O)c2ccc3[nH]c(=O)[nH]c3c2)cc1	n	x	x	x	x
CCOC(=O)c1ccc(Cl)c(S(=O)(=O)N2CCCC2)c1	n	n	u	n	n
C/C(CC(=O)Nc1cccc2c1CCCC2)=N\NC(=O)Cc1ccccc1	n	n	n	n	n
N#CCN1C(=O)C2CCCN2c2ccc(S(=O)(=O)N3CCOCC3)cc21 (stereo unspecified)	u	n	u	n	n
COC(=O)c1[nH]c2ccc(F)cc2c1NC(=O)CCN1CCN(Cc2ccc3c(c2)OCO3)CC1	n	n	11.7µM	n	n
Cc1cc(N/N=C/c2ccccc2O)nc(N2CCOCC2)n1	n	u	10µM	n	n
COc1cc2c(cc1OC)-c1cc3ccc4c(c3c[n+]1CC2)OCO4	n	0.15µM	1µM	n	n
CC(C)(C)S(=O)N1Cc2cc(C(=O)NCc3ccc4c(c3)OCO4)nc(-c3cccc(-c4ccccc4)c3)c2[C@@H]1CCO (stereo partly specified)	x	x	x	x	n
COc1ccccc1CNC(=O)COC(=O)c1cccc(S(=O)(=O)N2CCCCC2)c1	n	u	n	n	n
CCc1c(C)nc(Nc2nc(C)c3ccc(OC)cc3n2)[nH]c1=O	n	7.38µM	x	n	n
O=S(=O)(c1ccc(F)cc1)N1CCN(C(=S)NC2CC2)CC1	n	u	2.62µM	x	n
Cc1ccc2c(c1)S/C(=C/c1ccc[n+](C)c1)N2CCO	n	n	u	x	n
CCCc1cc(=O)[nH]c(SCc2nc(-c3ccccc3)no2)n1	n	x	x	x	x
NC(=O)c1cccc(-c2coc3c(C(=O)NCc4ccccc4)cccc23)c1	x	x	x	x	n
CC(C)CN(CCCNC(=O)Cn1ncc2c3ccccc3n(C)c2c1=O)CC(C)C	n	x	x	x	x
COc1ccc(C)cc1NC(=O)CN1CCN(S(=O)(=O)c2ccc(C(C)C)cc2)CC1	n	n	13µM	n	n
O=S(=O)(NCCc1ccccn1)c1ccc(F)c(F)c1	n	5.2µM	n	n	n
COc1ccc(C(=O)O/N=C(\N)c2ccncc2)cc1OC	n	u	u	n	n
COc1cc(CC(NC(C)=O)C(=O)NC2CCN(c3nc(OC)nc(OC)n3)CC2)cc(OC)c1 (stereo unspecified)	n	5.22µM	13.1µM	n	n
CCN(CC)C(=O)COC(=O)C1=NN(c2cc(C)ccc2C)C(=O)CC1	n	n	u	n	n
O=C1NC(=O)C(=Cc2ccc(N3CCN(C(=O)c4ccccc4)CC3)c([N+](=O)[O-])c2)C(=O)N1	11.2µM	u	n	x	n
O=C(c1ccc(-n2cncn2)c([N+](=O)[O-])c1)N1CCN(S(=O)(=O)c2ccc(Cl)cc2)CC1	n	4.65µM	u	n	n
COc1ccc2[nH]c(=O)c(CNc3ccccc3OC)cc2c1	18µM	n	n	u	n
CC(C)c1ccccc1NC(=S)NCC1(N(C)C)CCCCC1	n	u	u	n	n
Cc1cc(=O)oc2c(C)c(OCC(=O)N3CCN(c4ccc(F)cc4)CC3)ccc12	n	n	n	n	n
